Measurements: ChEMBL document CHEMBL3988442, “University of Dundee, Small-Polar-MMV Screening Library” (2021)
For some of these results: Results with a measured potency or affinity are listed apart.

Columns and labels:
Set-up in all cases: scale not given: direction of the effect not stated beside the values
[1] = target: Protein translocase subunit SecA (Escherichia coli (strain K12)) (UniProt P10408); assay: Assay to Identify E. coli SecA ATPase Inhibitors; assay type: functional; settings: 30 µM
[2] = target: T1, Ubiquitin-activating enzyme e1, putative (Leishmania donovani (strain BPK282A1)) (UniProt E9BSI1); assay: Leishmania donovani Ubiquitin Activating Enzyme (LdE1); assay type: functional; settings: 30 µM
T1 sequence (whole entry): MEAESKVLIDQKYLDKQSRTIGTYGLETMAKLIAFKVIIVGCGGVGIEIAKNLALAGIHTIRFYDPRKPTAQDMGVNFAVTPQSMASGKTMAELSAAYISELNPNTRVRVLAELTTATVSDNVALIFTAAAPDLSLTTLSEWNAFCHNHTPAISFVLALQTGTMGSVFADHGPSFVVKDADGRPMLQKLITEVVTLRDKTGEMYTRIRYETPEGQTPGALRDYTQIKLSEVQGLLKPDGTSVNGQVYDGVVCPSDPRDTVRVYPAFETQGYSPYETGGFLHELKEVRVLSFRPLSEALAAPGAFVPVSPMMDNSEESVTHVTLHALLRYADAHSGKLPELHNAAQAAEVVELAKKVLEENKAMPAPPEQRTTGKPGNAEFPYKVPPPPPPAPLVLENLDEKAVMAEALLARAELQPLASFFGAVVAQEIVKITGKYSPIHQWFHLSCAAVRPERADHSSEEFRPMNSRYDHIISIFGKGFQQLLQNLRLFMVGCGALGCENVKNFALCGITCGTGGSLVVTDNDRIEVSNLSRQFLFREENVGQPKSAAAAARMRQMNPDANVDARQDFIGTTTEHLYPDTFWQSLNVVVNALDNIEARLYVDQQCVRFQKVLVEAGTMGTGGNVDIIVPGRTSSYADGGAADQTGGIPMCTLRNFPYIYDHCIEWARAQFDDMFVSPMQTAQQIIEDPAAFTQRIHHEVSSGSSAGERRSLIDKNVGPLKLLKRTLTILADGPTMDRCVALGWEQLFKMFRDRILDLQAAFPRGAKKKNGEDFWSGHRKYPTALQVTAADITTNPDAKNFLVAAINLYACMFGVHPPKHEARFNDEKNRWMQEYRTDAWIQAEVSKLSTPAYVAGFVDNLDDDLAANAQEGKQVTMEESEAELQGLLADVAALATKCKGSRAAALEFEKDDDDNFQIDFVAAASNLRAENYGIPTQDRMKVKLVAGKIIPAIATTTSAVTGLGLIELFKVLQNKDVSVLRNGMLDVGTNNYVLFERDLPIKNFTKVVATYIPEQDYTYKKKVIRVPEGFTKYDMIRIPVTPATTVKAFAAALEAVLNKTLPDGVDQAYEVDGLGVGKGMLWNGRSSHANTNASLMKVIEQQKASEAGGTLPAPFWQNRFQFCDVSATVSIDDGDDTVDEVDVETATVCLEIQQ

[3] = target: AMP-activated protein kinase, AMPK (Homo sapiens) (UniProt P54646+O43741+P54619+Q9UGJ0+Q9Y478+Q13131+Q9UGI9); assay: AMP-dependent Kinase enzyme assay. An in vitro enzyme assay that detects ADP turnover that is directly proportional to AMPK activity. This uses naive AMPK that is activated during the assay with MK-8722; assay type: functional; settings: 30 µM
[4] = target: Sialic acid-binding Ig-like lectin 9 (Homo sapiens) (UniProt Q9Y336); assay: Hs-Siglec9 ALPHAscreen SOP 20170721; settings: 10 µM
Trypanosoma cruzi = assay: Trypanosoma cruzi phosphomannomutase and mannose-1-phosphate guanylyltransferase assay; assay type: functional; settings: 10 µM
[5] = target: T2, Arginase-2, mitochondrial (Homo sapiens) (UniProt P78540); assay: in vitro enzyme assay to detect the production of urea directly proportional to the activity of Arginase II; assay type: functional; settings: 33.3 µM; also: in the data most compounds retested in dose-response had high values
T2 sequence (whole entry): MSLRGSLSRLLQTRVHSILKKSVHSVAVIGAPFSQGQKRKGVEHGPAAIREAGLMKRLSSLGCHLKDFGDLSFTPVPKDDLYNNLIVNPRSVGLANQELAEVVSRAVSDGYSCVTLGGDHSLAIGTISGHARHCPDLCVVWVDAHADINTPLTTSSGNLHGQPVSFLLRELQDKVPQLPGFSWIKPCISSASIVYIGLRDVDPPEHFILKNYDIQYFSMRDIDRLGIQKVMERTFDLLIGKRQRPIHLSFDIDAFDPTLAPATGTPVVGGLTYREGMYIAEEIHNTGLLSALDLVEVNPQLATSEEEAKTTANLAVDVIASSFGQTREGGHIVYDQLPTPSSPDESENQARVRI

[6] = target: T3, Proteasome subunit beta (Trypanosoma cruzi) (UniProt O96673); assay: Trypanosoma cruzi proteasome chymotrypsin-like activity (TcProtChymo) assay.; also: in the data most compounds retested in dose-response had high values; assay type: functional; settings: 9.37 µM
T3 sequence (whole entry): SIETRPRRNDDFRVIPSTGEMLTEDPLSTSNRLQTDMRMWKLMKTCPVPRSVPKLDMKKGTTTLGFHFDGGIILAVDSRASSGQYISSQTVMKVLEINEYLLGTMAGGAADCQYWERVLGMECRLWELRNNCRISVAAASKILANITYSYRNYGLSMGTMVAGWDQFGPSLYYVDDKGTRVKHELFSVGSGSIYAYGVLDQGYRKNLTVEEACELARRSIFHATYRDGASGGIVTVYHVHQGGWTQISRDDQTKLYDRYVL

Homo sapiens = species on record: Homo sapiens; assay: To identify inhibition of the IFN signalling (Jak-Stat) pathway via expression of an eGFP reporter gene under the control of an IFN-stimulated response element (ISRE) containing MxA promoter.; assay type: functional; settings: 30 µM
[7] = target: T4, Tyrosyl-tRNA synthetase, putative (Trypanosoma cruzi (strain CL Brener)) (UniProt Q4DSP6); assay: Trypanosoma cruzi tyrosyl tRNA synthetase (TcYRS) _High Tyrosine SOP; assay type: functional; settings: 30 µM; also: in the data most compounds retested in dose-response had high values
T4 sequence (whole entry): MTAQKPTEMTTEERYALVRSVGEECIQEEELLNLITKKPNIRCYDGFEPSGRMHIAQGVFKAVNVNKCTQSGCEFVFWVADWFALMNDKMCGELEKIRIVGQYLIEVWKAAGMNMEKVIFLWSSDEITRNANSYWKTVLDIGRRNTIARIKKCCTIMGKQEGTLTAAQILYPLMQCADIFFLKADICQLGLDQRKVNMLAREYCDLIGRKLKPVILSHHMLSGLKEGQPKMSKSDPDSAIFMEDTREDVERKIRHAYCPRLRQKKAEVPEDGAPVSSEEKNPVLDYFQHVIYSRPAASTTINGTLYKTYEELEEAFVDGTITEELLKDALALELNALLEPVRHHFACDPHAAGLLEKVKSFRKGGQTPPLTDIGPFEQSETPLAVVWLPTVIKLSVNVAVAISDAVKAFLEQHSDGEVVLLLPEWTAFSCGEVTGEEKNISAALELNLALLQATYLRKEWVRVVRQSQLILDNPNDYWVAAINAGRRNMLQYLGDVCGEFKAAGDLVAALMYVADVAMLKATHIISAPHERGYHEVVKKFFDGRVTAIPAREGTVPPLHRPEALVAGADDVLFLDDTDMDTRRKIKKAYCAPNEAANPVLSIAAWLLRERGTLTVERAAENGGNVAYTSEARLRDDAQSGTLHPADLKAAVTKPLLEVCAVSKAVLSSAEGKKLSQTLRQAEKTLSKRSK

[8] = target: T4, Tyrosyl-tRNA synthetase, putative (Trypanosoma cruzi (strain CL Brener)); assay: Trypanosoma cruzi tyrosyl tRNA synthetase (TcYRS) SOP; assay type: functional; settings: 30 µM
[9] = target: Chromo domain-containing protein 1 (Saccharomyces cerevisiae (strain ATCC 204508 / S288c) (Baker's yeast)) (UniProt P32657); assay: ScCHD-1 Enzyme Inhibition Assay; assay type: functional; settings: 30 µM; also: in the data most compounds retested in dose-response had high values
Chain of Chromo domain-containing protein 1 (Saccharomyces cerevisiae (strain ATCC 204508 / S288c) (Baker's yeast)) (P32657 whole entry, the tested form may be a part): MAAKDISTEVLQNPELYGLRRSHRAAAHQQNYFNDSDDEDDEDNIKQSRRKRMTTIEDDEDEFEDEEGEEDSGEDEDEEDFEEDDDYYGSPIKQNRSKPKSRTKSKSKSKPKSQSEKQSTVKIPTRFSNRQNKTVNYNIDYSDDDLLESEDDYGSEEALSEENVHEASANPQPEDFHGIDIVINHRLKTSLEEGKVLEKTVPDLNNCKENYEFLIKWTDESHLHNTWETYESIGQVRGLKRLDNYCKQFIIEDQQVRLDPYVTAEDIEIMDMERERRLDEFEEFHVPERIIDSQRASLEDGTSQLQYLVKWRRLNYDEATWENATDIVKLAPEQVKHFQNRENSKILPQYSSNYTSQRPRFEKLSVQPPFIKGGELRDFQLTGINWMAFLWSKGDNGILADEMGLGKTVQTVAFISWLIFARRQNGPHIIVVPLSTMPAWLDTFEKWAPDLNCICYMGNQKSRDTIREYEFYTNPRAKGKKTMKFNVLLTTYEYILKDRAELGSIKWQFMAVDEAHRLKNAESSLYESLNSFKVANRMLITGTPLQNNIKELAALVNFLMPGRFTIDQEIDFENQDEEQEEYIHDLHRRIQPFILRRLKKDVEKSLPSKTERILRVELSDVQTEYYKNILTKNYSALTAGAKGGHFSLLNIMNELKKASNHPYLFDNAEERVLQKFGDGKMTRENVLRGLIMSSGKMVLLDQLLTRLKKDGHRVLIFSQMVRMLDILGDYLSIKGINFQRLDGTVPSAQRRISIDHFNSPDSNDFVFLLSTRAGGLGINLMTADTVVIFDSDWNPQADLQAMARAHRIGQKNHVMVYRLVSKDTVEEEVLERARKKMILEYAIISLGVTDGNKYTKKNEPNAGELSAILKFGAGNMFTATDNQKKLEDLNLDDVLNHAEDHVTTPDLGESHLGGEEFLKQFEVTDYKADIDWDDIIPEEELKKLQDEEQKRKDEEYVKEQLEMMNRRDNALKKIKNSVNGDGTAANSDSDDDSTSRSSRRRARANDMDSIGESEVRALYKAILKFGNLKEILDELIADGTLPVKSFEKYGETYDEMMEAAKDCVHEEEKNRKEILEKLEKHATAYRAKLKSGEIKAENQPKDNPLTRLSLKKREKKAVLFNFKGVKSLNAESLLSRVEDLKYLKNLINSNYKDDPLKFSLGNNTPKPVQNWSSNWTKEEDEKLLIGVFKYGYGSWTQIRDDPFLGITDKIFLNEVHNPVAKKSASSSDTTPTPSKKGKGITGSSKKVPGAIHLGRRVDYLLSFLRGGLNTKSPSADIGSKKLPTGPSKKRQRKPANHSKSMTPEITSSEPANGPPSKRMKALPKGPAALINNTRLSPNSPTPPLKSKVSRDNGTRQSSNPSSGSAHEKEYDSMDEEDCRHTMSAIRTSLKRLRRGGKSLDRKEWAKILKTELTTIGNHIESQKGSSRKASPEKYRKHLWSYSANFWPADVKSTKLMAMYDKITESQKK

Chain of Sialic acid-binding Ig-like lectin 9 (Homo sapiens) (Q9Y336 whole entry): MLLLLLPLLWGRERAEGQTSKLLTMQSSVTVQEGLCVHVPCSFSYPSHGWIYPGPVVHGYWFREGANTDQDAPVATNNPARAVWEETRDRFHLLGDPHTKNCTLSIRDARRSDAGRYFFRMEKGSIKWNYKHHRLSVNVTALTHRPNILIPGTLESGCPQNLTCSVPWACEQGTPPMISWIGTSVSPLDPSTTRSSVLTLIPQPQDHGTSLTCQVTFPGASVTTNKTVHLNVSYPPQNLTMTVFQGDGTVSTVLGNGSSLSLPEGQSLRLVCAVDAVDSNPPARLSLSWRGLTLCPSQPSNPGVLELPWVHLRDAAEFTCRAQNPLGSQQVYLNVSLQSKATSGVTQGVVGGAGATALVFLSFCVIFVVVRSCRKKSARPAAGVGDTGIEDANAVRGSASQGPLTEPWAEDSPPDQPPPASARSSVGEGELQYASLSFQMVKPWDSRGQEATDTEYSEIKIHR
Chain of Protein translocase subunit SecA (Escherichia coli (strain K12)) (P10408 whole entry): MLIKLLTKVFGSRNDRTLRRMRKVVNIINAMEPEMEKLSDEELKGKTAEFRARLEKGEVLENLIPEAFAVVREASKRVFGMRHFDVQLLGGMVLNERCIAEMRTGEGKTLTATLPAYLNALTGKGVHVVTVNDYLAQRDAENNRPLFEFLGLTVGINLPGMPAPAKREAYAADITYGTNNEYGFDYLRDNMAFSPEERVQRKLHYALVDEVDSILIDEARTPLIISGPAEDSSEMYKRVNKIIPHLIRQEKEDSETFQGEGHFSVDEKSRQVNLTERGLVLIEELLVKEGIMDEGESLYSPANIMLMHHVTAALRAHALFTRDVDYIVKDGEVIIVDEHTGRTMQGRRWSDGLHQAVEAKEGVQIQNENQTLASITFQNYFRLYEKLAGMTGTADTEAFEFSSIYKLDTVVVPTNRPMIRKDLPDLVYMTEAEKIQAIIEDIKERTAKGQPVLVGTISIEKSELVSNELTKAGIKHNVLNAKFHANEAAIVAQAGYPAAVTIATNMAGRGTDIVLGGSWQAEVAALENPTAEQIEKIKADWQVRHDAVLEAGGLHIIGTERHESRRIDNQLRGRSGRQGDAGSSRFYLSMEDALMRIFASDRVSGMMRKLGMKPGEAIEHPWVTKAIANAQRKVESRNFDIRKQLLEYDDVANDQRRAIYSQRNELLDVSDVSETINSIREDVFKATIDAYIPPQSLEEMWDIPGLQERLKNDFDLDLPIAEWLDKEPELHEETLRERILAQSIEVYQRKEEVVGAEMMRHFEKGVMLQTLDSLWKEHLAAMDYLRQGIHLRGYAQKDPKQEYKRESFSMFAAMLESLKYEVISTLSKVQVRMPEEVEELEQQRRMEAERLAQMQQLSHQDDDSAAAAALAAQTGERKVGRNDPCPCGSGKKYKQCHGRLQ

| Compound | Percent Effect [1] | Percent Effect [2] | Percent Effect [3] | Percent Effect [4] | Percent Effect (Trypanosoma cruzi) | Percent Effect [5] | Percent Effect [6] | Percent Effect (Homo sapiens) | Percent Effect [7] | Percent Effect [8] | Percent Effect [9] |
| --- | --- | --- | --- | --- | --- | --- | --- | --- | --- | --- | --- |
| CCCc1cc(=O)n(CC(N)=O)c(-n2nc(C)cc2C)n1 | -1.73% | 7.79% | 7.17% | -1.59% | 2.46% | -4.52% | 10.1% | 32% | 3.17% | 11.5% | -9.6% |
| CCc1ccc(C(=O)N2CCC(c3nncn3CC)CC2)cc1 | -10% | 18.4% | -9.82% | -0.88% | 7.3% | -5.92% | 7.57% | 5.31% | 3.19% | 15.6% | -9.19% |
| COc1ccc(NC(C)=O)c(N2CCN(C(C)=O)CC2)n1 | -3.73% | -2.7% | -14.1% | -3.66% | -3.32% | 0% | 7.35% | -1.36% | 7.92% | 8.54% | 15.3% |
| CC(CN1CCOCC1)NC(=O)NCc1ccc(Cl)s1 (stereo unspecified) | 0.411% | 10.5% | 7.25% | 0.82% | -2.63% | -2.37% | 15.8% | 5.71% | 8.51% | 20.8% | -3.24% |
| CC(C)CN1C(=O)C2(CCN(Cc3nccs3)C2)c2ccccc21 (stereo unspecified) | -1.96% | 5.41% | -2.39% | 1.8% | -5.08% | 5% | 16.1% | 37.2% | 3.96% | 3.66% | -5.7% |
| O=C(NCc1cn2c(n1)CN(CC1CCOCC1)CC2)C1CCC1 | -8.08% | -2.7% | 4.27% | 1.46% | -2.73% | -1.25% | 12.9% | 5.25% | 2.97% | 1.22% | -0.655% |
| Cc1nc(NC(=O)CNC(=O)c2c(F)cccc2Cl)n[nH]1 | -5.26% | 13.2% | 2.15% | 2.44% | 3.21% | -3.55% | 9.11% | 3.8% | 1.06% | 7.79% | -1.65% |
| Cc1csc(Nc2cc(C3CCCCN3C)nc(C)n2)n1 (stereo unspecified) | 1.97% | 8% | 7.4% | -13.6% | -5.71% | 3.5% | 17.5% | 14.7% | 4.25% | 6.41% | -0.0696% |
| COC(=O)C1CCN(C(=O)CN2CCN(c3cccc(C)c3)CC2)CC1 | -1.93% | 2.74% | 1.05% | 3.16% | -7.54% | -1.6% | 8.65% | 0.408% | 5.21% | 16.1% | -1.41% |
| CCc1nnc2n1CCN(C(=O)c1cc3cc(F)ccc3[nH]1)C2 | -3.51% | 0% | 21% | 11.1% | 4.68% | -1.78% | 2.37% | -24.4% | 7.77% | 24.4% | -11.3% |
| c1cnc2c(c1)cc([C@H]1CCCO1)n2CCN1CCOCC1 | -4.11% | 9.46% | 14.2% | 5.59% | -0.593% | -5.8% | 3.9% | 3.93% | 1.07% | 11.7% | -13.8% |
